# Screening data as filed in PubChem BioAssay.
# MEKK2 mut-MEK5 – signal of MEK5 binding to mutant human MEKK2 PB1 domain | percent response, % at 10 µM | AID 1530 | bead flow cytometry, Alexa488-MEK5 binding to MEKK2 mutant | 290,000 tested, 0.35% active; in the data active = percent response above about 24%, passing the limit was not always enough
# SKN-1 inh – inhibitors of C. elegans SKN-1. C. elegans VP596 Pgst-4::GFP/RFP ratio, acrylamide-induced, 24 h. inhibition, % at 21.8 µM. 360,000 tested, 0.49% active. AID 624304;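 active = interference check ratio from 0.5 to 1.5 plus GFP to RFP signal ratio inhibition reaching or exceeding a fixed threshold, cut at about 30% in these data, passing the limit was not always enough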
# MEKK3 PB1 HTS – modulators (inhibitors or enhancers) of MEK5 binding to human MEKK3 PB1 domain. binding response (% of control), % at 10 µM. bead-based flow cytometry, Alexa488-MEK5 binding to MEKK3; actives lie on both sides; 0 = blocked by unlabeled MEK5, 100 = vehicle. 290,000 tested, 1.4% active. Q99759;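 active = binding response more than 3 SD above or below the average of its plate-row segment, actives on both sides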;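 also: Alexa488 bead fluorescence after subtracting the streptavidin-only scavenger bead signal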
# Target sequence (Q99759 whole entry, looked up, the tested form may be a part): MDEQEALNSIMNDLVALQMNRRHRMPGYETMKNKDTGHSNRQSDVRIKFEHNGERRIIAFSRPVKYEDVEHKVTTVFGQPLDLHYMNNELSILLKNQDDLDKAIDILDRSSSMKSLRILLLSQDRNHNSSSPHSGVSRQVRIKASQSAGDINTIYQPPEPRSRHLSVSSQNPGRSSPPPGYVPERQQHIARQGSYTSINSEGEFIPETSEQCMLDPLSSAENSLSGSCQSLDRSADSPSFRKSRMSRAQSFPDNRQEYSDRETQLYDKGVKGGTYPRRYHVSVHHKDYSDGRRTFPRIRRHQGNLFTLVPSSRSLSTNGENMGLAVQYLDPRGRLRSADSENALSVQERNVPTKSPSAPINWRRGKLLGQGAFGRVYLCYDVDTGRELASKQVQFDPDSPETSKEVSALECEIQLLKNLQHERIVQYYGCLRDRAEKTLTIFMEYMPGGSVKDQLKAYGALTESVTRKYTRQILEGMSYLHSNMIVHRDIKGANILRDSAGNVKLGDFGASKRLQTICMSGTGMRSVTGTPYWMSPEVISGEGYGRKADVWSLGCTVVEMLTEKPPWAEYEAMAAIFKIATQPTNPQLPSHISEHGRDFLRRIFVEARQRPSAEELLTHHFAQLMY
# NRP1-CendR mod – modulators of CendR peptide binding to human neuropilin-1; inhibition, % at 25 µM; AID 602438; 360,000 tested, 0.85% active; FAM-RPARPAR peptide binding to NRP-1, fluorescence polarization;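 active = inhibition or corrected inhibition above about 18%, plus a signal ratio from 0.5 to 1.5, limit read from the data, passing the limit was not always enough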
# MEKK2wt PB1 HTS – raises or lowers MEK5 binding to wildtype human MEKK2 PB1 domain; Q9Y2U5; bead flow cytometry, Alexa488-MEK5 binding to MEKK2 WT; actives lie on both sides; binding response (% of control), % at 10 µM; AID 1531; 290,000 tested, 1.1% active; in the data active = binding response below about 67% or above about 130%
# MEKK2wt confirm – raises or lowers MEK5 binding to wildtype human MEKK2, retest; AID 1892; shares compounds with MEKK3 PB1 HTS; binding response (% of control), % at 10 µM; bead flow cytometry, Alexa488-MEK5 binding to MEKK2 WT; actives lie on both sides; 5,900 tested, 2.4% active; in the data active = binding response below about 16% or above about 210%; inactive = in between
# MEKK2mut-MEK5 – signal of MEK5 binding to mutant human MEKK2, retest. shares compounds with MEKK3 PB1 HTS. bead flow cytometry, Alexa488-MEK5 binding to MEKK2 mutant. 5,900 tested, 2% active. percent response, % at 10 µM; in the data active = percent response mostly above about 71%, no sharp cut-off; inactive = mostly below about 38%;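 also: higher means compound restores mutant binding toward wildtype level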
# MEKK3-MEK5 inh – confirmation of inhibitors of MEK5 binding to human MEKK3. shares compounds with MEKK3 PB1 HTS. bead flow cytometry, Alexa488-MEK5 binding to MEKK3; active compounds read low. binding response (% of control), % at 10 µM. 5,900 tested, 1.8% active;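 active = binding response below 72% of control, or above a set upper limit, though filed actives all read lower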;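 also: 100% = DMSO only wells and 0% = binding blocked by excess unlabeled MEK5; lower values mean stronger disruption of MEK5 binding to MEKK3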
# * marks the source's active call; other numbers are inactive results; / = not tested or not shown; [ ] = another dose, or the depositor's remark. Hits are enriched below; roughly 3.2% of the tested compounds scored in any of these assays.
SMILES,MEKK2 mut-MEK5,SKN-1 inh,MEKK3 PB1 HTS,NRP1-CendR mod,MEKK2wt PB1 HTS,MEKK2wt confirm,MEKK2mut-MEK5,MEKK3-MEK5 inh
C[C@@]12C(=O)N(CC3CCCO3)CC(=O)N1[C@@H]1c3ccccc3OC[C@@H]1[C@@H]2c1ccccc1 (stereo partly drawn),/,1,/,4,/,/,/,/
Nc1ncnc2c1ncn2[C@@H]1O[C@H](CNS(=O)(=O)c2cc(S(=O)(=O)c3ccccc3)cs2)[C@@H](O)[C@H]1O,/,4,/,-5,/,/,/,/
O=C1c2cccc3cccc(c23)C(=O)N1CC1CCN(CC(O)COc2ccc3ccccc3c2)CC1 (stereo not drawn),/,3,/,-7,/,/,/,/
O=C(NCC(c1ccco1)N1CCN(c2ccccc2F)CC1)c1ccc2c(c1)OCO2 (stereo not drawn),/,-4,/,-19,/,/,/,/
COc1cc2c(cc1NC(=O)Nc1cccc(C)c1)oc1ccccc12,30*,-23,106,-3,150*,6.0*[inhibitor],41,101
CCc1ccc(C(=O)NNc2ccc(S(N)(=O)=O)cc2)cc1,36,11,104,11,186*,101,-3,101
Cc1cc(C)cc(-c2nnc(SCC(=O)NCc3cccs3)o2)c1,-20,11,1.0*[inhibitor],0,-2.0*[inhibitor],113,6,102
COc1ccc(C2=NN(C(=O)c3cccs3)C(c3ccccc3O)C2)cc1 (stereo not drawn),-15,-3,50*[inhibitor],4,48,90,-8,96
CSCc1c(C(=O)NCCc2ccccn2)oc2ccccc12,2,3,104,5,105,/,/,/
COc1ccc(C)cc1Nc1n[n+](-c2ccccc2)c(-c2ccc(N(C)C)cc2)s1,46*,3,105,-197,142*,155,34,109
CC(C)[C@H](NC(N)=O)C(=O)Nc1cccc([N+](=O)[O-])c1,7,9,143*,9,132,108,2,106
C=CCn1c(SCCN)nnc1-c1cccc(S(=O)(=O)N2CCOCC2)c1,/,6,/,-3,/,/,/,/
Cc1ccc(CNC(=O)c2oc3ccc(S(=O)(=O)N4CCOCC4)cc3c2C)cc1,2,6,105,13,103,/,/,/
O=C(Cn1cnc2ccccc2c1=O)c1ccc(OC(F)F)cc1,-1,-6,101,3,98,/,/,/
COc1ccc([N+](=O)[O-])cc1NC1CCCCC1,7,13,128*,-15,123,99,-7,99
NNC(=O)c1cc(-c2cccs2)nc2ccccc12,-3,-6,92,-6,96,/,/,/
CC1=C(C)CC(C(=O)Nc2nc(-c3ccc(C)cc3C)c(C)s2)C(C(=O)O)C1 (stereo not drawn),1,-9,133*,0,104,104,3,101
CCCCCc1cc(=O)oc2c(C(CCN3CCCCC3)c3cc(OC)c(OC)c(OC)c3)c(OC)cc(OC)c12 (stereo not drawn),13,-3,108,6,147*,155,25,102
COc1cc(/C=C2\SC(=S)N(CC(=O)Nc3ccccn3)C2=O)cc(OC)c1OC,2,6,99,-53,85,/,/,/
CCc1nc(N2CCCC2C(=O)O)c2oc3ccccc3c2n1 (stereo not drawn),-19,-7,57*[inhibitor],14,72,100,4,100
CCOC(=O)c1ccccc1-n1c(C)cc(C2N=C(N)Nc3nc4ccccc4n32)c1C (stereo not drawn),29,3,113,-6,146*,153,29,106
Cc1ccc(S(=O)(=O)N2C[C@H]3[C@H]4C(=O)N(Cc5ccccc5)C(=O)[C@H]4CC(=O)[C@H]3[C@@H]2c2ccccc2)cc1,/,-19,/,-6,/,/,/,/
Clc1ccc(-c2csc3ncnc(Cl)c23)cc1,0,-1,130*,-4,104,104,8,104
CCN(C(=O)COC(=O)CCCOc1ccc(Cl)cc1C)c1c(N)n(Cc2ccccc2)c(=O)[nH]c1=O,/,8,/,3,/,/,/,/
Cc1ccc(-c2nc(C(=O)NCCCN3CCOCC3)cc3c2[nH]c2ccccc23)cc1,21,2,101,-9,142*,156,41,108
SMILES,MEKK2 mut-MEK5,SKN-1 inh,MEKK3 PB1 HTS,NRP1-CendR mod,MEKK2wt PB1 HTS,MEKK2wt confirm,MEKK2mut-MEK5,MEKK3-MEK5 inh
CCCCNC(=O)C1(C)CCCCCN1Cc1cccc2c(OC)cc(C(=O)OCC)cc12 (stereo not drawn),/,16,/,0,/,/,/,/
O=C(Nc1ccc(C(=O)N2CCCC2)cc1)c1ccccc1Br,4,-17,101,0,105,/,/,/
COc1ccc(C(=O)C[n+]2ccccc2C)cc1,1,-3,143*,-13,108,104,7,105
O=C(NCC1OCCc2ccccc21)c1ccc(NC(=O)c2ccc(Cl)cc2)cc1 (stereo not drawn),2,0,134*,-7,112,105,9,106
CCOC(=O)C1=C(NC(=S)NC(=O)c2ccccc2)c2ccccc2CC1(C)CC (stereo not drawn),1,6,94,-31,30*[inhibitor],98,0,101
COc1ccc(CN2CCC[C@]3(N[C@H](c4ccc(OC)cc4)[C@@H]4C(=O)N(C)C(=O)[C@@H]43)C2=O)cc1,/,-21,/,2,/,/,/,/
Cc1c(O)nc(SCC(=O)Nc2cccc(C(F)(F)F)c2)n(-c2ccccc2)c1=O,-3,-11,99,0,101,/,/,/
CC(=O)NC(CCc1ccc(Cl)c(Cl)c1)c1cccc(O)c(=O)c1 (stereo not drawn),/,10,/,0,/,/,/,/
Cc1ccc(NC(=O)CSc2nnc(C)n2-c2ccccc2)cc1,5,6,110,-3,110,/,/,/
Cc1cc(O)c(C(C)C)cc1NC(=O)Nc1cc(Cl)ccc1Cl,/,4,/,-1,/,/,/,/
CCN1CCN(Cc2ccc(C(=O)Nc3ccc(C)c(NCc4cnc(NC(=O)OC)cn4)c3)cc2C(F)(F)F)CC1,6,-12,105,0,123,/,/,/
Fc1ccc(-c2nn(-c3ccccc3)cc2CNCc2ccccc2)cc1,19,2,98,-1,160*,150,19,104
CCC1CCCCN1CCN1C(=O)C2C(C(=O)Nc3cccc(OC)c3)C3C=CC2(O3)C1C(=O)NC1CCCCC1 (stereo not drawn),3,5,102,13,111,/,/,/
COc1ccc2c(c1)[nH]c1c(N3CCSCC3)ncnc12,-30,24,67,-2,73,/,/,/
CCN1C(=O)N(CC)C2NC(=S)NC21 (stereo not drawn),4,0,103,16,106,/,/,/
CCNc1nc(Oc2ccc(C(=O)OCC)cc2)nc(N2CCOCC2)n1,1,/,135*,/,117,98,-1,101
Cc1ccc(-n2cc(CN(C)CCc3cn[nH]c3)c(-c3cccc(C)c3)n2)cc1,47,6,100,8,158*,119,8,107
O=C(O)c1[nH]c2ccccc2c1CC(=O)N1CCN(c2ccccc2)CC1,3,6,132*,4,112,103,4,104
COc1ccc(C(CC(=O)O)NC(=O)c2ccco2)cc1OC (stereo not drawn),24*,-24,110,3,111,101,-1,99
